According to PubChem BioAssay (NCI):
Compounds without any hit were thinned out: in the full panel of roughly 79,000, 15% have a hit. Cut-off read from the data, not from the text of the source: active = growth inhibition above about 70%; inactive = the rest.

Tests used:
[1] = NCI Yeast Anticancer Drug Screen. Data for the rad50 strain (AID 155);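 note: 0% = growth of vehicle-only cultures of the same strain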; details: S. cerevisiae rad50 strain growth inhibition; at 50.0 µM; hits give high values
Summary of the method: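 Readout: growth inhibition relative to vehicle-treated cultures. Compound exposure was carried out in a genetically defined yeast strain deficient in DNA damage repair.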

[2] = NCI Yeast Anticancer Drug Screen. Data for the mec2-1 strain (AID 157); details: S. cerevisiae mec2-1 strain, at 50.0 µM, hits give high values
Summary of the method: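 Yeast mec2-1 mutant treated with compound. Readout: growth inhibition vs vehicle controls.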

[3] = NCI Yeast Anticancer Drug Screen. Data for the sgs1 mgt1 strain (AID 161);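 note: 0% = growth of cultures given vehicle only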; details: S. cerevisiae sgs1 mgt1 strain, at 50.0 µM, hits give high values
Summary of the method: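 Test agents were incubated with a DNA-repair-mutant yeast strain. Growth was then read and compared against vehicle-treated controls.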

[4] = NCI Yeast Anticancer Drug Screen. Data for the cln2 rad14 strain (AID 165);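 note: 0% = growth equal to vehicle treated cultures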; details: S. cerevisiae cln2 rad14 strain, at 50.0 µM, hits give high values
Summary of the method: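 cln2 rad14 yeast strain; compound exposure; growth inhibition read vs vehicle controls.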

[5] = NCI Yeast Anticancer Drug Screen. Data for the bub3 strain (AID 167); details: S. cerevisiae bub3 mutant strain, at 50.0 µM, hits give high values
Summary of the method: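 Readout: yeast growth inhibition, expressed relative to vehicle-only wells. The test organism is a mutant strain from a panel with lesions in DNA repair or checkpoint genes.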

[6] = NCI Yeast Anticancer Drug Screen. Data for the mlh1 rad18 strain (AID 175); details: S. cerevisiae mlh1 rad18 strain growth inhibition; at 50.0 µM; hits give high values
Summary of the method: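 Yeast w/ defined DNA-repair lesions; compound exposure; growth vs vehicle controls → % inhibition.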

Measured: growth inhibition

Cc1cc(N=Nc2c(O)c3ccccc3[nH]c2=O)ccc1N=Nc1ccc(C(=O)O)cc1
inactive: [1] 1.65% | [2] -9.15% | [3] 3.5% | [4] 1.1% | [5] -14.1% | [6] -8.05%

CCOC(=O)C(=O)C1C(=O)Nc2ccccc21 (stereo unspecified)
inactive: [1] -12.4% | [2] -4.9% | [3] -6.35% | [4] -2.5% | [5] -18.4% | [6] -12.6%

Cc1cc(C)c(C(C=O)c2ccccc2)c(C)c1 (stereo unspecified)
inactive: [1] 18.6% | [2] 2.85% | [3] 10.3% | [4] 17.9% | [5] 6.25% | [6] 4.45%

CCCCCCCC/C=C\CCCCCCCC(=O)OCCN(CCOC(=O)CCCCCCC/C=C\CCCCCCCC)C(=O)c1ccccc1
inactive: [1] -12.9% | [2] -1.2% | [3] -17.9% | [4] -20.2% | [5] -9.9% | [6] -2.65%

Cc1c(-c2ccccc2)c(-c2ccccc2)c(C)c(-c2ccc3c(c2)CCCC3)c1-c1ccccc1
inactive: [1] -15% | [2] -3.35% | [3] -33.2% | [4] 1.75% | [5] 22.2% | [6] -16.7%

Cc1cc(=O)oc2cc(NC(=O)C(CCCN=C(N)N)NC(=O)OCc3ccccc3)ccc12 (stereo unspecified)
inactive: [1] 26.5% | [2] -17.4% | [3] 23.1% | [4] -2.95% | [5] -4.1% | [6] 7.1%

O=C(O)c1ccc(N=Nc2ccccc2)cc1
inactive: [1] -4.4% | [2] 14.9% | [3] 20.9% | [4] 0.3% | [5] -5.1% | [6] 2.75%

OCc1cn(C(c2ccccc2)(c2ccccc2)c2ccccc2)cn1
inactive: [1] -113% | [2] -58.3% | [3] -22.5% | [4] -0.85% | [5] -1% | [6] -30.6%

CC(=O)ON(C(C)=O)c1ccc(C(N)=O)cc1
inactive: [1] -16.6% | [2] 6.8% | [3] -13.2% | [4] 6.25% | [5] -15.3% | [6] -71.5%

COc1ccc(C(C)c2cc(OC)c(OC)cc2OC)cc1 (stereo unspecified)
inactive: [1] 17.6% | [2] 10.8% | [3] 25.6% | [4] -29.2% | [5] 44.2% | [6] 37.8%

O=c1[nH]c(=O)n(C2CC(O)C(CO)O2)c2ncncc12 (stereo unspecified)
inactive: [1] -0.85% | [2] -0.3% | [3] 4.45% | [4] 2.15% | [5] -10.1% | [6] -57.1%

O=NC1C(Cl)C2CC1C1C(Cl)C(Cl)CC21 (stereo unspecified)
inactive: [1] 35% | [2] 14.7% | [3] 52.9% | [4] 40.4% | [5] 27.4% | [6] 33.1%

COc1ccc(C(=Nc2ccc(C)cc2)c2ccccc2)cc1
inactive: [1] -2.1% | [2] 7.2% | [3] -6.05% | [4] -43.6% | [5] -9.1% | [6] -15.6%

CCCCNC(=O)Nc1cc(C)ccc1C
inactive: [1] -0.4% | [2] 1.95% | [3] -0.7% | [4] -9.75% | [5] 8.2% | [6] 2.1%

CCOC(=O)c1cnc(NCCCNc2ncc(C(=O)OCC)c(=O)[nH]2)[nH]c1=O
inactive: [1] -2.65% | [2] 4% | [3] -2.6% | [4] -44.9% | [5] 3.8% | [6] 10.3%

CC(=O)OCC1(C)NC(=O)c2ccccc2O1 (stereo unspecified)
inactive: [1] 8.2% | [2] 20.2% | [3] 6.9% | [4] 8.15% | [5] 9.7% | [6] 22.4%

COc1c(C(=O)O)[nH]c(=O)[nH]c1=O
inactive: [1] 4.85% | [2] -30.1% | [3] 5.8% | [4] -5.65% | [5] -14.3% | [6] -5.5%

Brc1ccccn1
inactive: [1] 35.5% | [2] 11% | [3] 6.2% | [4] -15.1% | [5] 28.3% | [6] 22.8%

O=[N+]([O-])c1ccc(S(=O)(=O)SC(F)(F)F)cc1
inactive: [1] 14.7% | [2] 3.85% | [3] -1% | [4] -47.1% | [5] -3.25% | [6] 11.3%

CN1C(=O)C2C(C1=O)[C@H]1c3ccccc3C=CN1[C@@H]2C(=O)c1ccccc1 (stereo partly specified)
inactive: [1] 13.2% | [2] 7.7% | [3] -0.25% | [4] 0.6% | [5] -3.8% | [6] 10.1%

CCOC(=O)CCCCCC#N
inactive: [1] 1.35% | [2] -18.4% | [3] -6.1% | [4] -1.75% | [5] -9.5% | [6] -0.15%

Cc1ccc(N)c(C(O)(C(F)(F)F)C(F)(F)F)c1
inactive: [1] -5.7% | [2] 1.5% | [3] 12.5% | [4] 15.6% | [5] 16.6% | [6] 16.6%

c1cc[n+](Cc2ccc3ccccc3n2)cc1
inactive: [1] -0.95% | [2] -5.5% | [3] -5.85% | [4] -27.4% | [5] -2.2% | [6] 28.9%

O=S(=O)(O)CCCO
inactive: [1] 0.4% | [2] -44.3% | [3] -14.7% | [4] -1.05% | [5] -0.45% | [6] -2.4%

COc1cc(OC)c(OC(=O)CCl)c(OC)c1
inactive: [1] -3.85% | [2] 1.3% | [3] 3.2% | [4] 1.7% | [5] 11.2% | [6] 17.4%

Nc1[nH]c(=S)[nH]c(=O)c1N=Nc1c(Br)cc(S(N)(=O)=O)cc1Br
inactive: [1] 4.65% | [2] -15.9% | [3] -24.1% | [4] -24.9% | [5] 9.2% | [6] 0.25%

CC1=C2CCOC2=Nc2ccccc2O1
inactive: [1] 15.8% | [2] -6.3% | [3] 11.3% | [4] -1.8% | [5] -14.6% | [6] -6.2%

[O-]c1on[n+](-c2ccccc2)c1CN1CCOCC1
inactive: [1] -8.2% | [2] -8.35% | [3] -9.9% | [4] -45% | [5] 8.1% | [6] -3.05%

CC1(C)C(O)c2ccccc2OC1N1CCN(C2Oc3ccccc3C(O)C2(C)C)CC1 (stereo unspecified)
inactive: [1] -18.4% | [2] -1.35% | [3] 23.8% | [4] -4.65% | [5] -10.8% | [6] -8.6%

CCCCCc1nc2c(c(=O)n(C)c(=O)n2C)n1C
inactive: [1] 14.2% | [2] -9.35% | [3] -1% | [4] 0% | [5] 6% | [6] 17.6%

Cc1cc(C)n(C2OC(CO)C(O)C(O)C2O)c(=S)c1C#N (stereo unspecified)
inactive: [1] 21.1% | [2] 14.8% | [3] 29.6% | [4] 5.4% | [5] 8.4% | [6] 35.4%

C[N+](C)(C)c1cc2c(nn1)Nc1ccccc1S2
inactive: [1] 17.4% | [2] 3.8% | [3] -2.75% | [4] 14.7% | [5] -17.8% | [6] 8.35%

COC(=O)C(CC1=C(O)Nc2ccccc2N1)/C(=N/NC(N)=O)C(=O)Nc1ccccc1C (stereo unspecified)
inactive: [1] 11.4% | [2] 9% | [3] 13.6% | [4] -17.6% | [5] -5.5% | [6] -46.4%

CCOC(=O)COc1ccc(Cl)cc1C
inactive: [1] 11.7% | [2] -4.7% | [3] -2.4% | [4] 4.45% | [5] 6.8% | [6] -17.2%

C/C(=N\NS(=O)(=O)c1ccccc1)c1ccc(Cl)c(Cl)c1
inactive: [1] -19.3% | [2] -10% | [3] -18.9% | [4] 2.25% | [5] 10.5% | [6] -38.5%

c1ccc(CCOC(c2ccccc2)(c2ccccc2)c2ccccc2)cc1
inactive: [1] -11.2% | [2] -9.25% | [3] 0.3% | [4] -61.6% | [5] -10.4% | [6] -26.2%

CC(=O)N(C)c1ccccc1O
inactive: [1] 6.6% | [2] -10.1% | [3] -14.6% | [4] -33.2% | [5] 10.2% | [6] -19.9%

COc1ccc(C(c2c(O)c3ccccc3n(C)c2=O)c2c(O)c3ccccc3n(C)c2=O)cc1
inactive: [1] -39% | [2] -19.3% | [3] -25.9% | [4] -33.5% | [5] 1.1% | [6] -35.1%

FC1(F)SC2CCCCCCCCCCC2C1(F)F (stereo unspecified)
inactive: [1] -42.6% | [2] -15.3% | [3] -20.4% | [4] -18.7% | [5] 29.1% | [6] 2.05%

O=c1[nH]cc(CNC2CCCCC2)c(=O)[nH]1
inactive: [1] 21.5% | [2] -9.35% | [3] 7.65% | [4] -0.2% | [5] 4.6% | [6] 8.2%

CC(O)C(O)C(O)C(O)C=O (stereo unspecified)
inactive: [1] -13.2% | [2] -11.8% | [3] 3.8% | [4] 14.1% | [5] 7% | [6] -10.2%
